From PubChem BioAssay (EPA / NIEHS) come the findings set out here.

The nature of assay [1]: ATG_E_Box_CIS: Attagene CIS-FACTORIAL HepG2 Assay for human Enhancer Box (E-box) (AID 2282936). To be noted: HepG2 E-box cis-reporter transcription, actives raise or lower the signal. In short, it runs like this: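 Endogenous transcription factor activity was sensed in human HepG2 liver cells through transfected cis-promoter reporter units. After 24 h of dosing, total RNA was reverse-transcribed and reporter cDNA resolved by capillary electrophoresis.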

The nature of assay [2]: ATG_M_61_CIS: Attagene CIS-FACTORIAL HepG2 Assay for M61 Transcription Factor (Internal Marker) (AID 2282937). The settings on record: HepG2 Attagene CIS-FACTORIAL M61 internal marker reporter; actives raise or lower the signal. The method in brief: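 Background-control endpoint: HepG2 cells with cis-regulated reporter constructs, 24 h exposure, reporter mRNA detected via fluorescent primer extension and capillary electrophoresis; values from bidirectional fitting with DMSO baseline.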

Assay [3] can be described thus: ATG_EGR_CIS: Attagene CIS-FACTORIAL HepG2 Assay for human Early Growth Response 1 (EGR1) (AID 2282938). The settings on record: HepG2 Attagene CIS-FACTORIAL EGR reporter mRNA; actives raise or lower the signal. In short, it runs like this: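 Endpoint derived by bidirectional fitting versus DMSO vehicle. Method: cis-promoter reporter units transfected into HepG2, 24 h dosing, RNA isolation, RT-PCR with 6-FAM primer extension and HpaI digestion, then capillary electrophoresis fluorescence detection.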

Assay [4] is described as follows: ATG_M_19_CIS: Attagene CIS-FACTORIAL HepG2 Assay for M19 Transcription Factor (Internal Marker) (AID 2282939). To be noted: HepG2 Attagene CIS-FACTORIAL M19 internal marker reporter; actives raise or lower the signal. In short, it runs like this: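 Internal marker readout, fitted in both directions against DMSO, from HepG2 cells carrying transfected cis-element reporter constructs; RT-PCR and capillary electrophoresis of reporter mRNA after 24 h exposure.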

The nature of assay [5]: ATG_ERE_CIS: Attagene CIS-FACTORIAL HepG2 Assay for Estrogen Response Element (ERE) (AID 2282940). To be noted: HepG2 ERE cis-reporter, Attagene RNA transcript; actives raise or lower the signal. In short, it runs like this: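 After 24 h compound treatment, RNA from transfected HepG2 cells was reverse-transcribed, reporter cDNA PCR-amplified, FAM-labelled, HpaI-cut and resolved by capillary electrophoresis. ERE-driven cis reporter transcripts reflect endogenous factors; gain or loss scored against DMSO.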

The nature of assay [6]: ATG_Ets_CIS: Attagene CIS-FACTORIAL HepG2 Assay for human Erythroblast Transformation Specific (ETS) (AID 2282941). The settings on record: HepG2 ETS cis-reporter transcription; AC50: actives raise or lower the signal unless noted; outcome: actives raise or lower the signal unless noted. The method in brief: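 RT-PCR/capillary electrophoresis fluorescence read-out of reporter mRNA; HepG2 transient multi-reporter transfection; 24 h compound exposure; gain or loss of signal fitted bidirectionally relative to DMSO.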

Assay [7] in a line: ATG_FoxO_CIS: Attagene CIS-FACTORIAL HepG2 Assay for human Forkhead box O (FoxO) (AID 2282943). To be noted: HepG2 Attagene cis-reporter, FoxO element, mRNA; actives raise or lower the signal. In short, it runs like this:
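Values reflect reporter mRNA induction or loss in HepG2 cells 24 h post-dosing, fitted bidirectionally with DMSO as negative control and baseline. Detection used RT-PCR and fluorescence capillary electrophoresis.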

Assay [8] can be described thus: ATG_GATA_CIS: Attagene CIS-FACTORIAL HepG2 Assay for human GATA Binding Protein (AID 2282944). To be noted: HepG2 GATA cis-element reporter, Attagene multiplex mRNA; actives raise or lower the signal. The method in brief: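 Reporter transcripts from a GATA cis-regulated unit, among multiplexed reporters in transfected HepG2 cells, were measured by RT-PCR with capillary electrophoresis after 24 h dosing. Induction or loss scored relative to DMSO.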

Assay [9] is described as follows: ATG_GLI_CIS: Attagene CIS-FACTORIAL HepG2 Assay for human Zinc Finger Protein GLI1 (AID 2282945). The settings on record: HepG2, Attagene cis-factorial reporter mRNA, GLI element; actives raise or lower the signal. In short, it runs like this: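 HepG2 cells transiently transfected with cis-promoter multiplexed reporter units report endogenous transcription factor activity. After 24 h chemical exposure, reporter mRNA was quantified by RT-PCR, 6-FAM labelling, HpaI digestion and capillary electrophoresis, with bidirectional fitting against DMSO.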

The target of assay [10] is Bile acid receptor (Homo sapiens) (UniProt Q96RI1). The experiment in a line: ATG_IR1_CIS: Attagene CIS-FACTORIAL HepG2 Assay for human Nuclear Receptor Subfamily 1 Group H Member 4 (NR1H4), IR1 submotif (AID 2282946). The settings on record: IR1 reporter transcription, actives raise or lower the signal. The method in brief: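 Readout: reporter transcript levels by RT-PCR with fluorescent capillary electrophoresis, from HepG2 cells transiently transfected with multiplexed cis-regulated reporters and dosed 24 h. Gain- or loss-of-signal fitted versus DMSO negative control.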

The nature of assay [11]: ATG_GRE_CIS: Attagene CIS-FACTORIAL HepG2 Assay for human Glucocorticoid Response Elements (GRE) (AID 2282947). The settings on record: HepG2 GRE cis-reporter, Attagene multiplex mRNA; AC50: actives raise or lower the signal unless noted; outcome: actives raise or lower the signal unless noted. The method in brief: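 Cells (HepG2) bearing transfected cis-promoter reporter transcription units were treated with chemical for 24 hours. Reporter mRNA was measured via RT-PCR with capillary electrophoresis, and activity was fitted in both directions relative to DMSO.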

Assay [12] is described as follows: ATG_ISRE_CIS: Attagene CIS-FACTORIAL HepG2 Assay for human Interferon Regulatory Factor 1 (IRF1) binding to an Interferon-Stimulated Response Element (ISRE) (AID 2282948). To be noted: HepG2 ISRE cis-reporter (Attagene), mRNA transcription readout; actives raise or lower the signal. The method in brief:
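Read-out: fluorescent RT-PCR products resolved by capillary electrophoresis, reporting endogenous transcription factor activity via ISRE-driven reporter mRNA in transfected HepG2 cells dosed for 24 h; gain or loss fitted relative to DMSO.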

Assay [13] is described as follows: ATG_M_32_CIS: Attagene CIS-FACTORIAL HepG2 Assay for M32 Transcription Factor (Internal Marker) (AID 2282949).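 Note: background control marker of the multiplexed CIS panel rather than a real target.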 The settings on record: HepG2 Attagene cis-factorial M32 reporter, mRNA; actives raise or lower the signal. In short, it runs like this: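 HepG2 transfectants (cis-regulated reporter transcription units) dosed 24 h. Reporter mRNA by RT-PCR plus CE, analysed as gain or loss relative to DMSO.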

A short description of assay [14]: ATG_M_06_CIS: Attagene CIS-FACTORIAL HepG2 Assay for M06 Transcription Factor (Internal Marker) (AID 2282950). To be noted: HepG2 Attagene CIS-FACTORIAL M06 internal marker reporter; actives raise or lower the signal. The method in brief:
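Serves as a background control readout. Transfected HepG2 exposed to compounds for 24 h, then reporter transcripts quantified by fluorescent RT-PCR and capillary electrophoresis. Both directions fitted against DMSO baseline.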

Assay [15] has as its target Hypoxia-inducible factor 1-alpha (Homo sapiens) (UniProt Q16665). The experiment in a line: ATG_HIF1a_CIS: Attagene CIS-FACTORIAL HepG2 Assay for human Hypoxia Inducible Factor 1 (HIF1A) (AID 2282951). The settings on record: HepG2 Attagene cis-factorial HIF1a reporter transcription; actives raise or lower the signal. In short, it runs like this: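 Dosed 24 h, transfected HepG2 cells yielded total RNA whose reporter transcripts were RT-PCR-amplified and sized by capillary electrophoresis using fluorescent labelling; DMSO defined baseline, with gain and loss of signal both fitted.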

The target in assay [16] is Hepatocyte nuclear factor 6 (Homo sapiens) (UniProt Q9UBC0). As to the kind of experiment: ATG_HNF6_CIS: Attagene CIS-FACTORIAL HepG2 Assay for human Hepatocyte Nuclear Factor 6 (HNF6) (AID 2282952). To be noted: HepG2 Attagene cis-factorial HNF6 reporter transcription; actives raise or lower the signal. The method in brief: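 Using cis-element reporters in HepG2 liver cells, the assay tracks endogenous factor-driven transcription 24 h post-dosing. Signal comes from 6-FAM-labelled, HpaI-digested RT-PCR fragments, with gain or loss scored against DMSO.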

Assay [17] deals with Heat shock factor protein 1 (Homo sapiens) (UniProt Q00613). The experiment in a line: ATG_HSE_CIS: Attagene CIS-FACTORIAL HepG2 Assay for human Heat Shock Transcription Factor 1 (HSE) (AID 2282953). The settings on record: HepG2 HSE cis-reporter, Attagene RNA transcription; actives raise or lower the signal. The method in brief: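 Endogenous transcription factor activity in transiently transfected HepG2, read as reporter mRNA by RT-PCR with fluorescent capillary electrophoresis after 24 h. Gain or loss of signal fitted versus DMSO baseline.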

The nature of assay [18]: ATG_MRE_CIS: Attagene CIS-FACTORIAL HepG2 Assay for human Metal Responsive Element (MRE) (AID 2282954). The settings on record: HepG2 MRE cis-reporter transcription, Attagene multiplex; actives raise or lower the signal. In short, it runs like this:
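Cells were transfected with cis-promoter reporter transcription units, then dosed for 24 h. RNA was reverse-transcribed, amplified, fluorescently labelled and resolved by capillary electrophoresis, and activity was fitted in both directions relative to DMSO.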

Assay [19] in a line: ATG_PBREM_CIS: Attagene CIS-FACTORIAL HepG2 Assay for human Phenobarbital-responsive Enhancer Module (PBREM) (AID 2282955). To be noted: HepG2 PBREM cis-reporter, Attagene multiplexed transcription; actives raise or lower the signal. The method in brief:
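Transfected liver-derived HepG2 cells exposed 24 h; PBREM reporter transcript quantified via RT-PCR and capillary electrophoresis, with activity in either direction referenced to DMSO.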

The target in assay [20] is Hepatocyte nuclear factor 3-beta (Homo sapiens) (UniProt Q9Y261). As to the kind of experiment: ATG_FoxA2_CIS: Attagene CIS-FACTORIAL HepG2 Assay for human Forkhead box A2 (FOXA2) (AID 2282942). To be noted: HepG2 cis-reporter transcription factor activity, 24 h; actives raise or lower the signal. The method in brief: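 Measured: reporter mRNA induction or loss in HepG2 transiently carrying multiple cis-regulated reporter units, 24 h after dosing. Quantified by RT-PCR plus capillary electrophoresis, normalised to DMSO.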

Activity calls are given as the source filed them. Rule for the calls: active = hit-call score of the fitted dose curve at least 0.9, where 1 is the maximum; inactive = score below 0.9.

Hypoxia-inducible factor 1-alpha (Homo sapiens), sequence (Q16665 whole entry, looked up): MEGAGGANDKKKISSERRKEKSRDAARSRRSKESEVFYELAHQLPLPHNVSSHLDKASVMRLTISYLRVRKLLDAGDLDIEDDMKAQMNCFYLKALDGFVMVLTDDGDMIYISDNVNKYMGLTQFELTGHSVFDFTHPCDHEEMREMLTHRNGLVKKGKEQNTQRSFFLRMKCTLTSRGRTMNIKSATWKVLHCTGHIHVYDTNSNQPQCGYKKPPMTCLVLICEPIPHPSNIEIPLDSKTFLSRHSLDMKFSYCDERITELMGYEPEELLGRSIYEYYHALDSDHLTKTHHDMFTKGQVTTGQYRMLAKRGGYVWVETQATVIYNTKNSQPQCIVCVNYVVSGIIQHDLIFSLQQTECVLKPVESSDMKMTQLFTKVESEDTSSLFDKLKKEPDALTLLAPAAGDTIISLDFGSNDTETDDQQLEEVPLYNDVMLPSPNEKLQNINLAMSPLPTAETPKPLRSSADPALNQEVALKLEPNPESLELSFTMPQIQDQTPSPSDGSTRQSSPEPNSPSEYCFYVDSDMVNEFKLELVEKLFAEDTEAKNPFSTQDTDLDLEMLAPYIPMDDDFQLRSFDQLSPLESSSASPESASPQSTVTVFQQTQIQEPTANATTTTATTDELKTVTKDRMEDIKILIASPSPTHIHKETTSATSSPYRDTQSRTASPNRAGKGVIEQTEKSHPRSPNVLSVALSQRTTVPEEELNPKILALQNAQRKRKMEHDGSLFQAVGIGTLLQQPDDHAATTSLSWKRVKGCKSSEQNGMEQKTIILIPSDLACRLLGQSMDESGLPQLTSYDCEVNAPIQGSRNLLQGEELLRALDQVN
Bile acid receptor (Homo sapiens), sequence (Q96RI1 whole entry, looked up): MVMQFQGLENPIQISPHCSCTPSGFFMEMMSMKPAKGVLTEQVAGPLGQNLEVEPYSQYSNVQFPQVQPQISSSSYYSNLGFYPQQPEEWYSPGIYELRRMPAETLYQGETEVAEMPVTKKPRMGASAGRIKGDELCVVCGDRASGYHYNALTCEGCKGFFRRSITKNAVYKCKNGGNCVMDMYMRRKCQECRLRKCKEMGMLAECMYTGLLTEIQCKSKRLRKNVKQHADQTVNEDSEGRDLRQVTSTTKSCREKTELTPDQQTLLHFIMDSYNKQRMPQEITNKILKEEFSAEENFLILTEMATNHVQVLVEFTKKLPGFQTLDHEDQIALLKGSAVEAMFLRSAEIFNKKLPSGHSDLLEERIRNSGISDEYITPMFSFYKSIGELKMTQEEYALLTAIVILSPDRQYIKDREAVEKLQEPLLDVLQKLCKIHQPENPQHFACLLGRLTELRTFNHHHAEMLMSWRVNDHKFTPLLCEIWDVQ
Hepatocyte nuclear factor 6 (Homo sapiens), sequence (Q9UBC0 whole entry, looked up, the tested form may be a part): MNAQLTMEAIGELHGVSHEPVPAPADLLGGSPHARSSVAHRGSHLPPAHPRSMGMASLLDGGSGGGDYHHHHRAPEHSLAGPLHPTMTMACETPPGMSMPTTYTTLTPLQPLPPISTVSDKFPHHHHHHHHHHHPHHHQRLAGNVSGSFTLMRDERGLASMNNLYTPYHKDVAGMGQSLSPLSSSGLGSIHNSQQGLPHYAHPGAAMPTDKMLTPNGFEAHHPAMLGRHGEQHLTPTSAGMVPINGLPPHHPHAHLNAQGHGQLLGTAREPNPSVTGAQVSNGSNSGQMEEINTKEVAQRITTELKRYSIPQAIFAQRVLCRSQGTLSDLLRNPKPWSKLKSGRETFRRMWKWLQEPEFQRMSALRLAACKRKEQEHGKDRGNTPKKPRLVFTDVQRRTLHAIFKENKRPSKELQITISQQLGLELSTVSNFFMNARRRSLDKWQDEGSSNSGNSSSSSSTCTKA
Heat shock factor protein 1 (Homo sapiens), sequence (Q00613 whole entry, looked up): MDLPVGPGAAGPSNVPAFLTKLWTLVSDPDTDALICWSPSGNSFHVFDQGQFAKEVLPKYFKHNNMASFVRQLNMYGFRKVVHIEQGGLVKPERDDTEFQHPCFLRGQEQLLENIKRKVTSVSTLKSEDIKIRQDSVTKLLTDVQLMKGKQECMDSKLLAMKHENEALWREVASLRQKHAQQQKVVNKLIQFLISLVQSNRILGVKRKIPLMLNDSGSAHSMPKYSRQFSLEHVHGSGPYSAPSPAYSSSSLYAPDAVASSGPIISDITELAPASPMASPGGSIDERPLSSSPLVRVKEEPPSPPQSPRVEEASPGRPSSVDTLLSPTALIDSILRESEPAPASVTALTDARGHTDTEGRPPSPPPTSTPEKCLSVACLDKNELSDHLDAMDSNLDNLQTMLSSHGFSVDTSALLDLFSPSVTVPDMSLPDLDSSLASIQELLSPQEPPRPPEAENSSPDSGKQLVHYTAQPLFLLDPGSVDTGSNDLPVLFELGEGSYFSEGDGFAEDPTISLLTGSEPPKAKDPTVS
Hepatocyte nuclear factor 3-beta (Homo sapiens), sequence (Q9Y261 whole entry, looked up): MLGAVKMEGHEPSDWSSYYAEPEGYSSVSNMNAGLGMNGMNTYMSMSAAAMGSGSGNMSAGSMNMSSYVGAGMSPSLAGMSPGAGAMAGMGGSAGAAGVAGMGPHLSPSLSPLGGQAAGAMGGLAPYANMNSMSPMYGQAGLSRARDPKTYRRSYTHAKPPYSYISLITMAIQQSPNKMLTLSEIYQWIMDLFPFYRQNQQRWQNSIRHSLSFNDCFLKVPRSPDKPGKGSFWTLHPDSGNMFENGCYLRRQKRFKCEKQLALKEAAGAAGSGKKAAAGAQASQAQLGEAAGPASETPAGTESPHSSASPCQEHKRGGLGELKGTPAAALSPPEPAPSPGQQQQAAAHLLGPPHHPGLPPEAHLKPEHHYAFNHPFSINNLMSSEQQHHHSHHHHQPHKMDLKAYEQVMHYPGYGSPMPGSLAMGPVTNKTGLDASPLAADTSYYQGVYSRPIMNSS

As a reminder, the AC50 is the concentration at which the activity in the assay is half-maximal. Take `O=C1c2ccccc2C(=O)c2c(O)c(O)cc(O)c21`: the results for the AC50 in assay [1] and in assay [5] were 8.54 µM (active) and 2.42 µM (active), respectively. For the same compound, the result in assay [2], in assay [3], in assay [4], in assay [6], in assay [7] and in assay [8] was inactive. Also, the result in [9], in [10], in assay [11], in assay [12], in assay [13] and in [14] was inactive. Further, the compound was called inactive in [15], in assay [16], in assay [17], in assay [18] and in [19].

As to `Oc1c(Cl)cc(Cl)cc1Sc1cc(Cl)cc(Cl)c1O`, the result in assay [1], in assay [2], in assay [3], in assay [4], in [6] and in assay [20] was inactive. Further, the compound was classed as inactive in assay [7], in assay [8], in assay [9], in [10], in [11] and in assay [12]. Also, the call in assay [13], in assay [14], in assay [15], in assay [16] and in assay [19] was inactive. Further, the AC50 in [17] was 18.3 µM (active); in assay [18], 11.5 µM (active).

On to `O=P(O)(O)CCC(F)(F)C(F)(F)C(F)(F)C(F)(F)C(F)(F)C(F)(F)F`, for which the result in assay [1], in [2], in assay [3], in assay [4], in assay [5] and in assay [6] was inactive. The compound was classed as inactive in [7], in assay [8], in assay [9], in [10], in assay [11] and in assay [12]. The compound was classed as inactive in assay [13], in assay [14], in [15], in assay [16], in [17] and in [18]. In addition, the result in [19] was inactive.

For the compound `Nc1ccc(O)c(C(=O)O)c1`, the outcome in assay [1], in assay [2], in [3], in assay [4], in [6] and in [7] was inactive. Besides, the compound was classed as inactive in [8], in assay [9], in assay [10], in assay [11], in assay [12] and in assay [13]. Besides, the compound was called inactive in assay [14], in assay [15], in [16], in assay [17], in assay [18] and in assay [19]. In [5], the AC50 was 12.3 µM (active).
